Experimental findings from the antibiotic and cytotoxicity screens of Wong et al. (2023) are described below.

The campaign covered roughly 39,000 compounds. About 3,300 (8.5%) were called active. The sample holds actives, similar compounds and a random draw of the others, so the mix is not that of the screen.

This assay has as its system HepG2. Briefly: cytotoxicity call (relative viability < 0.9). Conditions: 10 µM.
For `Cc1noc(C)c1NC(=O)Nc1ccc2c(c1)C(=O)N([C@H](C)CO)C[C@H](C)[C@H](CN(C)Cc1ccccc1)OCCCC[C@H](C)O2`, the cytotoxicity call was “inactive”.
The result for `O=C(C[C@H]1CC[C@@H]2[C@H](COC[C@H](O)CN2C(=O)c2ccccc2F)O1)N1CCN(c2ccccc2)CC1` reads “inactive”; that for `Cc1ccc(S(=O)(=O)Nc2ccc3c(c2)C(=O)N([C@@H](C)CO)C[C@@H](C)[C@@H](CN(C)S(C)(=O)=O)O3)cc1`, “inactive”; that for `C[C@H]1CN([C@@H](C)CO)C(=O)c2cc(NC(=O)C3CCCCC3)ccc2O[C@H]1CN(C)C(=O)Nc1ccc(C(F)(F)F)cc1`, “inactive”.
The result for `COc1cccc(-c2cnc3c(c2)C(=O)N([C@H](C)CO)C[C@H](C)[C@H](CN(C)S(=O)(=O)c2cccc(F)c2)O3)c1` reads “inactive”.
On to `COCCOC(=O)N1C(=O)[C@@]2(c3cc(C#CC4=CCCCC4)ccc31)[C@H](C(=O)N1CCc3cc(OC)c(OC)cc3C1)[C@H]1C(=O)O[C@H](c3ccccc3)[C@H](c3ccccc3)N1[C@@H]2c1ccc(O)cc1`, for which the cytotoxicity call is “inactive”.
The result for `COc1ccc(S(=O)(=O)Nc2ccc3c(c2)C(=O)N([C@@H](C)CO)C[C@H](C)[C@@H](CN(C)C(=O)Nc2cccc4ccccc24)O3)cc1` reads “inactive”; that for `C[C@@H]1CN([C@H](C)CO)C(=O)Cc2cc(NC(=O)Cc3ccccc3)ccc2O[C@H]1CN(C)C(=O)Nc1ccc(C(F)(F)F)cc1`, “inactive”.
The result for `Cc1noc(C)c1S(=O)(=O)Nc1ccc2c(c1)C(=O)N([C@@H](C)CO)C[C@@H](C)[C@@H](CN(C)C(=O)Nc1cccc3ccccc13)OCCCC[C@H](C)O2` reads “inactive”; that for `COc1ccc(CN(C)C[C@@H]2OCCCC[C@@H](C)Oc3ccc(NC(=O)Nc4ccc(OC)cc4)cc3C(=O)N([C@@H](C)CO)C[C@H]2C)cc1`, “inactive”.
For `COc1ccc(CN(C)C[C@H]2OCCCC[C@@H](C)Oc3ccc(NC(=O)Nc4ccccc4)cc3C(=O)N([C@H](C)CO)C[C@@H]2C)cc1`, the cytotoxicity call was “inactive”.
On to `C[C@H](NC(=O)N(C)C[C@@H]1OCc2ccccc2-c2c(n(C)c3ccccc23)C(=O)N([C@@H](C)CO)C[C@H]1C)c1ccccc1`, for which the cytotoxicity call is “inactive”.
The result for `COc1cccc(NC(=O)N(C)C[C@@H]2Oc3cc(C#Cc4ccncc4)ccc3S(=O)(=O)N([C@H](C)CO)C[C@@H]2C)c1` reads “active”; that for `O=C(C[C@@H]1CC[C@H]2[C@@H](COC[C@H](O)CN2S(=O)(=O)c2ccccc2)O1)NCc1ccc(-c2ccccc2)cc1`, “inactive”.
The result for `CCc1nc2c(C)cc(N3CCN(CC(=O)N4CC(O)C4)CC3)cn2c1N(C)c1nc(-c2ccc(F)cc2)c(C#N)s1` reads “active”; that for `O=C(C[C@H]1C[C@H]2c3cc(NS(=O)(=O)c4ccc(F)cc4)ccc3O[C@H]2[C@@H](CO)O1)NCCN1CCCCC1`, “inactive”; that for `O=C(C[C@@H]1CC[C@@H]2[C@H](COC[C@H](O)CN2C(=O)Nc2ccc(Cl)c(Cl)c2)O1)NCc1ccc(Cl)c(Cl)c1`, “inactive”.
The result for `C[C@@H]1CN([C@@H](C)CO)C(=O)c2cccc(NC(=O)Nc3ccc(C(F)(F)F)cc3)c2O[C@@H]1CN(C)C(=O)Nc1cccc2ccccc12` reads “active”.
On to `C[C@H](CO)N1C[C@H](C)[C@H](CN(C)C(=O)Nc2ccc(F)cc2)Oc2ccc(NC(=O)CCCCCC(=O)Nc3ccccc3N)cc2CC1=O`, for which the cytotoxicity call is “inactive”.
The result for `COc1ccc(NC(=O)Nc2ccc3c(c2)C(=O)N([C@@H](C)CO)C[C@@H](C)[C@@H](CN(C)CC2CCCCC2)OCCCC[C@H](C)O3)cc1` reads “inactive”; that for `NCc1ccncc1`, “inactive”; that for `CC[C@@H](C[C@@H](O)[C@@H](C)[C@H]1CC[C@H]2C3=CC(=O)[C@H]4[C@H](C)[C@@H](OC(=O)c5ccccc5)CC[C@]4(C)[C@H]3CC[C@]12C)C(C)C`, “inactive”.
The result for `O=C(C[C@@H]1C=C[C@H](NC(=O)C2CCC2)[C@H](CO)O1)NCCCN1CCOCC1` reads “inactive”; that for `O=C(CN1CCOCC1)N[C@H]1CC[C@@H](CCNC(=O)C2CCC2)O[C@@H]1CO`, “inactive”.
The result for `CO[C@@H]1CN(C)C(=O)c2cc(NC(C)=O)ccc2OC[C@@H](C)N(S(=O)(=O)c2cn(C)cn2)C[C@H]1C` reads “inactive”; that for `C[C@@H]1CN([C@@H](C)CO)C(=O)c2cc(/C=C/c3ccccc3)cnc2O[C@H]1CN(C)C(=O)C1CCOCC1`, “inactive”; that for `C[C@H](CO)N1C[C@H](C)[C@@H](CN(C)S(=O)(=O)c2ccc(Cl)cc2)Oc2ccc(NC(=O)Nc3cccc4ccccc34)cc2CC1=O`, “inactive”.
As for `CC(=C/C(=O)O)/C=C/c1ccccc1`, the cytotoxicity call is “inactive”.
For the compound `COc1cc(NS(C)(=O)=O)ccc1Nc1c2ccccc2nc2ccccc12`, the cytotoxicity call is “active”.
On to `COc1ccc(S(=O)(=O)N(C)C[C@@H]2OCCCC[C@@H](C)Oc3ccc(NC(=O)NC4CCCCC4)cc3C(=O)N([C@H](C)CO)C[C@H]2C)cc1`, for which the cytotoxicity call is “active”.
The result for `COc1ccc(CN(C)C[C@@H]2OCCCC[C@H](C)Oc3ccc(NC(=O)Nc4c(C)noc4C)cc3C(=O)N([C@@H](C)CO)C[C@H]2C)cc1` reads “inactive”; that for `COc1ccc(NC(=O)N(C)C[C@@H]2Oc3ncc(C#CCN(C)C)cc3C(=O)N([C@@H](C)CO)C[C@@H]2C)cc1`, “inactive”.
As for `C[C@@H]1CCCCO[C@@H](CN(C)Cc2ccccc2)[C@@H](C)CN([C@H](C)CO)C(=O)c2cc(NC(=O)Nc3ccc(C(F)(F)F)cc3)ccc2O1`, the cytotoxicity call was “active”.
The result for `C[C@@H]1CN([C@@H](C)CO)C(=O)CCCn2cc(nn2)CO[C@@H]1CN(C)C(=O)C1CC1` reads “inactive”.
On to `O=C(C[C@H]1CC=CCC[C@H](Cc2ccc(F)cc2)C(=O)OC[C@H](Cc2ccccc2)NC1=O)NCCO`, for which the cytotoxicity call was “inactive”.
For the compound `C[C@@H]1CN([C@H](C)CO)C(=O)c2c(c3ccccc3n2C)-c2ccccc2CO[C@H]1CN(C)S(=O)(=O)c1ccc(Cl)cc1`, the cytotoxicity call was “inactive”.
The result for `COc1ccc(S(=O)(=O)N(C)C[C@H]2OCCCC[C@H](C)Oc3ccc(NC(=O)NC4CCCCC4)cc3C(=O)N([C@H](C)CO)C[C@H]2C)cc1` reads “inactive”; that for `CN(C)CC#Cc1ccc([C@@H]2[C@@H](CO)N3C(=O)CN(C(=O)c4cccnc4)C[C@@H]23)cc1`, “inactive”; that for `Cc1ccc(S(=O)(=O)N2C[C@@H](O)COC[C@H]3O[C@@H](CC(=O)NCc4ccc(Cl)c(Cl)c4)CC[C@@H]32)cc1`, “inactive”.
With `Cc1cc(C=Cc2ccc3cc(N(C)C)ccc3[n+]2C)c(C)n1-c1ccccc1.O=C([O-])c1cc2ccccc2c(Cc2c(O)c(C(=O)O)cc3ccccc23)c1O`, the cytotoxicity call was “active”.
As to `O=C(C[C@H]1CC[C@@H]2[C@H](COC[C@@H](O)CN2S(=O)(=O)c2ccc(Cl)cc2)O1)N[C@H]1CCN(Cc2ccccc2)C1`, the cytotoxicity call was “inactive”.
The result for `COc1ccc(CN(C)C[C@H]2Oc3ccc(NC(=O)Nc4cccc5ccccc45)cc3CC(=O)N([C@@H](C)CO)C[C@H]2C)cc1` reads “active”; that for `CCOc1nc2cccc(C(=O)OCc3oc(=O)oc3C)c2n1Cc1ccc(-c2ccccc2-c2noc([O-])n2)cc1.[K+]`, “inactive”; that for `C[C@@H]1CN([C@H](C)CO)C(=O)c2cc(NC(=O)Nc3ccc4c(c3)OCO4)ccc2O[C@@H](C)CCCCO[C@@H]1CN(C)S(=O)(=O)c1ccc(F)cc1`, “inactive”.
With `C[C@@H]1CN([C@H](C)CO)C(=O)Cc2cc(NC(=O)C3CC3)ccc2O[C@@H]1CN(C)S(=O)(=O)c1cn(C)cn1`, the cytotoxicity call was “inactive”.
The result for `COc1ccc(N2C(=O)C[C@@H](c3ccc(Br)cc3)[C@H]2C(=O)Nc2cccc3cccnc23)cc1` reads “inactive”.
As to `C[C@H]1CN([C@@H](C)CO)C(=O)Cc2cc(NC(=O)NC3CCCCC3)ccc2O[C@@H]1CN(C)Cc1ccc(Oc2ccccc2)cc1`, the cytotoxicity call was “inactive”.
The result for `CN1C(=O)c2cc(NS(=O)(=O)c3ccc(F)cc3)ccc2OC[C@@H]2O[C@@H](CC(=O)NCC(F)(F)F)CC[C@H]21` reads “inactive”.
Take `CC(C)NC(=O)N(C)C[C@H]1Oc2ccc(NC(=O)Nc3ccc4c(c3)OCO4)cc2C(=O)N([C@@H](C)CO)C[C@H]1C`: the cytotoxicity call is “inactive”.
The result for `Cc1ccc(S(=O)(=O)N(C)C[C@H]2Oc3ccc(NS(=O)(=O)c4ccc(F)cc4)cc3CC(=O)N([C@@H](C)CO)C[C@@H]2C)cc1` reads “active”; that for `COCC#Cc1cnc2c(c1)C(=O)N([C@@H](C)CO)C[C@@H](C)[C@H](CN(C)S(=O)(=O)c1cccc(OC)c1)O2`, “inactive”.
`C[C@@H]1CN([C@H](C)CO)C(=O)c2cc(NS(=O)(=O)c3ccccc3)ccc2O[C@@H](C)CCCCO[C@@H]1CN(C)C(=O)C1CCCCC1`: the cytotoxicity call was “inactive”.
The result for `COc1ccc(CN(C)C[C@@H]2OCCCC[C@H](C)Oc3ccc(NC(=O)Nc4c(C)noc4C)cc3C(=O)N([C@H](C)CO)C[C@H]2C)cc1` reads “inactive”.
Consider `CNC[C@@H]1OCCCC[C@@H](C)Oc2ccc(NS(=O)(=O)c3c(C)noc3C)cc2C(=O)N([C@H](C)CO)C[C@@H]1C`, for which the cytotoxicity call was “inactive”.
Consider `C[C@H]1CCCCO[C@@H](CN(C)S(=O)(=O)c2ccccc2)[C@@H](C)CN([C@@H](C)CO)C(=O)c2cc(NC(=O)Nc3ccc(C(F)(F)F)cc3)ccc2O1`, for which the cytotoxicity call was “active”.
The result for `Cc1ccc(C(=O)Oc2ccc(/C=N/c3cccs3)cc2)cc1` reads “active”; that for `C[C@@H]1CN([C@H](C)CO)C(=O)c2cccc(NS(C)(=O)=O)c2O[C@@H]1CN(C)C(=O)Nc1ccc2c(c1)OCO2`, “inactive”.
The result for `C[C@@H]1CN([C@H](C)CO)C(=O)Cc2cc(NC(=O)CCC(F)(F)F)ccc2O[C@@H]1CN(C)Cc1ccc(C(F)(F)F)cc1` reads “inactive”; that for `COCC(=O)Nc1ccc2c(c1)C(=O)N(C)C[C@@H](OC)[C@@H](C)CN(C(=O)c1ccccc1F)[C@@H](C)CO2`, “inactive”.
The result for `C[C@H](CO)N1C[C@H](C)[C@H](CN(C)C(=O)Nc2ccc(F)cc2)Oc2ccc(NC(=O)Nc3ccc(C(F)(F)F)cc3)cc2CC1=O` reads “inactive”.
Regarding `CC(C)NC(=O)Nc1ccc2c(c1)C(=O)N([C@@H](C)CO)C[C@H](C)[C@H](CN(C)C(=O)NC1CCCCC1)O2`, the cytotoxicity call is “inactive”.
